CD40 NFkB inh – CD40 pathway inhibition in BL2 cells. BL2 NF-kB luciferase reporter, CD40L-induced, 4 h. 83,000 compounds, 0.94% hits. AID 1053188. inhibition, % at 10 µM;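 active = mean inhibition of at least 50% with a set share of replicates also reaching that level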;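 note: 0% = neutral control wells and 100% = IKK inhibitor VII at 50 µM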
The depositor's hits bear a star; ! = not confirmed by another sample; [ ] = remark or other dose. The sample as a whole holds a higher share of hits than the screen did.

SMILES	CD40 NFkB inh
Oc1ccc(CN2CCC(Cc3ccccc3)CC2)c2cccnc12	25
CCCCNC(=O)C1(C)CCN1C(=O)c1ccccc1Br (centres undefined)	9
COc1ccc2c(c1)CCc1c(C(=O)NCc3ccc(F)cc3)noc1-2	3
CC(=O)N(C)c1ccc(NC(=S)Nc2ccc(C(C)C)cc2)cc1	-14
CC(C)NC(=O)N(C)C[C@@H]1OCc2ccccc2-c2c(n(C)c3ccccc23)C(=O)N([C@H](C)CO)C[C@@H]1C	-8
Cc1sc2ncnc(SCC#N)c2c1C	6
c1ccc(OCCSc2nnnn2-c2ccccc2)cc1	-20
C[C@H](CO)N1C[C@H](C)[C@@H](CN(C)C(=O)CCN(C)C)OCc2ccccc2-c2ccccc2C1=O	-8
O=C(C1CCOCC1)N1CC(=O)N2[C@H](CO)[C@H](c3ccc(-c4cccnc4)cc3)[C@@H]2C1	-18[25 µM]
c1ccc(Cn2nnc3c(N4CCCC4)ncnc32)cc1	-6
CCCNC(=O)C[C@@H]1C[C@H]2c3cc(NC(=O)COC)ccc3O[C@H]2[C@H](CO)O1	1[25 µM]
CCN(CC)c1ccc(C(NC(=O)C(C)C)c2ccc3cccnc3c2O)cc1 (centres undefined)	75*
COc1ccc(NC(=O)Nc2ccc3c(c2)[C@H]2C[C@H](CC(=O)N4CCN(C)CC4)O[C@H](CO)[C@H]2O3)cc1	-1[25 µM]
COc1ccc(NC(=O)N2C[C@H]3[C@@H](c4ccccc42)[C@@H](CO)N3C(=O)C2CCCC2)cc1	-19
O=C(CN1C(=O)c2ccccc2S1(=O)=O)Nc1ccccn1	7
O=C(C1CCCC1)N1CC(=O)N2[C@@H](CO)[C@H](c3ccc(C#CCc4ccccc4)cc3)[C@@H]2C1	93*
COCC(C)n1c(C)cc(C(=O)COc2ccc(N(C)S(=O)(=O)c3ccc(NC(C)=O)cc3)cc2)c1C (centres undefined)	-7
O=C(C[C@H]1C[C@@H]2c3cc(NS(=O)(=O)c4ccc(F)cc4)ccc3O[C@@H]2[C@H](CO)O1)NC1CCCC1	3
COc1cccc(S(=O)(=O)N2C[C@@H]3N[C@H](C2)C3c2ccc(/C=C/c3ccccc3)cc2)c1 (some centres undefined)	46*!
COC(=O)[C@H]1[C@H](CO)[C@H]2Cn3c(ccc(-c4ccccc4OC)c3=O)[C@H]2N1C(=O)c1cnccn1	-9[25 µM]
C[C@@H]1CN([C@@H](C)CO)C(=O)c2c(c3ccccc3n2C)-c2ccccc2CO[C@H]1CN(C)S(=O)(=O)CC(F)(F)F	-5[25 µM]
C[C@@H]1CN([C@@H](C)CO)C(=O)c2c(c3ccccc3n2C)-c2ccccc2CO[C@@H]1CN(C)Cc1cccc2c1OCCCO2	3[25 µM]
CCCC#Cc1ccc([C@@H]2[C@H]3CN(S(=O)(=O)c4ccccc4C)CC(=O)N3[C@H]2CO)cc1	-3[25 µM]
O=C(Nc1cc(F)ccc1F)N1CC(=O)N2[C@H](CO)[C@H](c3ccc(C#CC4CCCC4)cc3)[C@@H]2C1	-4
NS(=O)(=O)c1ccc(Sc2nc3ccccc3s2)c([N+](=O)[O-])c1	81*
SMILES	CD40 NFkB inh
COc1ccccc1NC(=O)N1C[C@H]2[C@@H](c3ccccc31)[C@H](CO)N2C(=O)c1ccccc1	9[25 µM]
C=C1C(=O)OC2C1C(OC(=O)C(C)=CC)CC(=C)C1C(O)C3OC3(C)C21O (centres undefined)	33
O=C(C[C@H]1C[C@@H]2c3cc(NC(=O)c4cccnc4)ccc3O[C@@H]2[C@H](CO)O1)NC1CCCC1	6
COC(=O)C1C(C(=O)OC)C1(c1ccccc1)c1ccccc1 (centres undefined)	3
CC(C)[C@H](N)C(=O)N[C@H]1CCC2C3CC=C4C[C@@H](O)CC[C@]4(C)C3CC[C@@]21C (some centres undefined)	71*
Cc1ccc(OC(=O)CCC(=O)Oc2ccc(C)cc2C)c(C)c1	0
CCCCC(C)Sc1nc2c([nH]1)c(=S)n(C)c(=O)n2C (centres undefined)	-37
O=C(COc1ccc2c(c1)OCO2)Nc1nccs1	47*
CO[C@H]1CN(C)C(=O)c2cc(NC(=O)C3CCOCC3)ccc2OC[C@@H](C)N(CC2CC2)C[C@@H]1C	-5
CC(C)C1CC(N(C)C)=CC(=S)N1 (centres undefined)	30*
COc1ccc(-c2ccc3c(c2)[C@@H]2[C@@H](CCN2C(=O)c2ccc4c(c2)OCO4)[C@@H](CO)N3C)cc1	-2[25 µM]
COc1ccccc1OCC(=O)O	7
Cc1noc(C)c1NC(=O)N(C)C[C@@H]1OCCCC[C@@H](C)Oc2ccc(NC(=O)Nc3ccc(C(F)(F)F)cc3)cc2C(=O)N([C@H](C)CO)C[C@H]1C	60*[25 µM]
CN1C(=O)CSc2ccc(NC(=O)N3CCc4ccccc43)cc21	-118
CN1c2ccc(C3=CCCCC3)cc2[C@@H]2[C@@H](CCN2C(=O)NC2CCCCC2)[C@H]1CO	9
C[C@H]1CN(C)C(=O)c2cc(N)ccc2O[C@H]1CN(C)S(C)(=O)=O	0
CN1CCc2c(C#N)c(N3CCCCC3)nc(NCc3ccccc3)c2C1	35*
CO[C@H]1CN(C)C(=O)c2cc(NC(=O)C3CCCCC3)ccc2OC[C@@H](C)N(Cc2cccnc2)C[C@@H]1C	-2[25 µM]
COc1cccc(/C=C/C(=O)OCC(=O)NC2CCCCCCC2)c1	5
O=C1c2ccccc2S(=O)(=O)N1Cc1nc2ccccc2s1	70*
N#C[C@H]1N[C@H](CO)[C@H]1c1ccc(C#Cc2ccc(F)cc2)cc1	4[25 µM]
COc1ccc(NC(=O)O/N=C/c2c(C)nn(C(C)(C)C)c2C)cc1	64*
COc1cccc(-c2ccc(C3[C@@H]4CN(C(=O)C5CC5)C[C@H]3N4)cc2)c1 (some centres undefined)	63*!
Clc1ccccc1/C=C/c1nc(-c2ccccn2)no1	96*
COc1ccc(S(=O)(=O)N(C)C[C@H]2Oc3ccc(NC(=O)Nc4ccc(C(F)(F)F)cc4)cc3C(=O)N([C@H](C)CO)C[C@@H]2C)cc1	38[25 µM]
SMILES	CD40 NFkB inh
CC(=NNC(=S)N1CCC1)c1ccccn1	97*
C[C@H]1CN([C@@H](C)CO)C(=O)CCCn2nncc2CO[C@H]1CN(C)C(=O)Nc1ccc(N2CCN(C)CC2)cc1	-6
COc1ccc2c3c(n(C)c2c1)[C@H](CO)N(C)CC31CCN(S(=O)(=O)c2cccc(F)c2)CC1	-4[25 µM]
Cc1noc(C)c1S(=O)(=O)Nc1ccc2c(c1)C(=O)N([C@H](C)CO)C[C@H](C)[C@@H](CN(C)C(=O)Nc1cccc3ccccc13)OCCCC[C@@H](C)O2	0[25 µM]
Cc1cc(NCCCN2CCOCC2)n2c(nc3ccccc32)c1C#N	-15
Cc1ccccc1OCC(=O)Nc1ccc2c(c1)Cc1ccccc1-2	7
O=C(N/N=C1\CCc2ccccc21)c1ccccc1O	25
CC=Cc1ccc2n(c1=O)C[C@@H]1[C@@H](CO)[C@H](C(=O)N3CCc4ccccc4C3)[C@H]2N1Cc1cocn1 (mixture of isomers)	2[25 µM]
C[C@H]1CCCCO[C@@H](CN(C)C(=O)Nc2ccccc2)[C@@H](C)CN([C@@H](C)CO)C(=O)c2cc(NC(=O)Nc3ccc4c(c3)OCO4)ccc2O1	-20
CN(C)/C=N/c1ncc(C(=O)c2ccc3ccccc3c2)s1	-45
COCC(=O)N1[C@H](C#N)[C@H](c2ccccc2-c2cccc(OC)c2)[C@H]1CO	-12[25 µM]
CC(=O)NCCc1ccc(C(=O)COC(=O)c2ccco2)cc1	-1
CCC(=O)N1[C@H](C#N)[C@H](c2ccccc2-c2cccc(C)c2)[C@@H]1CO	-11[25 µM]
COc1ccccc1C(=O)COC(=O)c1cccs1	-58
O=C(O)CCC/C=C/CC1COC(C(F)(F)F)OC1c1ccccc1O (centres undefined)	-5[25 µM]
CS(=O)(=O)c1ccc(C(=O)OCC(=O)NC(=O)C2COc3ccccc3O2)cc1[N+](=O)[O-] (centres undefined)	95*
CCS(=O)(=O)N1[C@H](CO)[C@H](c2ccc(C#Cc3ccccc3F)cc2)[C@@H]1C#N	-4[25 µM]
OC[C@H]1[C@@H](c2ccccc2)C2(CN(Cc3ccccc3F)C2)N1Cc1ccccc1F	18[25 µM]
COc1ccc(-c2ccc(C(=O)C3CC3)cc2)cc1	-51

Assay outcomes deposited in PubChem BioAssay by Broad Institute.
